Target: AMP-activated protein kinase, AMPK (Homo sapiens) (UniProt P54646+O43741+P54619+Q9UGJ0+Q9Y478+Q13131+Q9UGI9)
Experiment: AMP-dependent Kinase enzyme assay. An in vitro enzyme assay that detects ADP turnover that is directly proportional to AMPK activity. This uses naive AMPK that is activated during the assay with MK-8722
Format: functional
Design: scale not given: direction of the effect not stated beside the values
Conditions: 30 µM

Row | SMILES | Percent Effect
1 | COc1c(C)cnc(CN2CCCC(c3noc(C4CC4)n3)C2)c1C (stereo not given) | -0.157%
2 | O=C(c1coc(-c2ccccc2)n1)N1CCS(=O)(=O)CC1 | 0.626%
3 | CCCN1CCN(S(=O)(=O)c2ccccc2OC)[C@H]2CS(=O)(=O)C[C@H]21 | 2.61%
4 | COc1ccc(OC2CCN(C(=O)c3cnc(C)s3)CC2)cc1 | -2.19%
5 | CCCc1noc(C[S+]([O-])CC(=O)NCc2ccccc2)n1 (stereo not given) | -0.224%
6 | COCCN1C(=O)[C@H]2CC[C@@H]1CN(S(=O)(=O)c1ccc(OC)cc1)C2 | 13.1%
7 | COCc1nc(C2CC2)nn1-c1ccccc1Cl | -1.23%
8 | Cc1oc(-c2ccco2)nc1CN1CCc2cncnc2C1 | -10.6%
9 | CC(C)NC(=O)C1(Cc2ccccc2-c2cncnc2)CCCNC1 (stereo not given) | 18.8%
10 | Cc1nc(C)c(CN2CCOC(Cc3ccccc3Cl)C2)nc1C (stereo not given) | 0.455%
11 | O=c1[nH]c2ccc(S(=O)(=O)N(CCO)Cc3ccncc3)cc2[nH]1 | 15.8%
12 | CN(C)CC(=O)NC1CC(C)(C)Cc2nc(C(C)(C)C)ncc21 (stereo not given) | -0.385%
13 | CN1CCN(CCCOc2ccccc2CN2C[C@H]3CC[C@H]2C3)CC1 | -5.02%
14 | Cc1cc(NC(C)c2n[nH]c(C)n2)n2nc(C)c(C)c2n1 (stereo not given) | 20.5%
15 | Cc1noc(OCC(=O)N2CCCCC2C)n1 (stereo not given) | -1.69%
16 | COCCCC1CCCCN1Cc1cn2cc(C)ccc2n1 (stereo not given) | 7.53%
17 | COc1ccc(OCc2noc(CN(C)C3CCS(=O)(=O)C3)n2)cc1 (stereo not given) | -2.23%
18 | CN(C)c1nc2c(c(=O)[nH]1)CCN(C(=O)C1CCCO1)C2 (stereo not given) | 2.77%
19 | CCN(C(=O)CN1CCCC1c1c(C)nn(C)c1OC)C1CC1 (stereo not given) | 3.98%
20 | O=C(COc1cccc(Cl)c1)N1CCOCC(O)(CN2CCCC2)C1 (stereo not given) | 6.36%

Row | SMILES | Percent Effect
21 | Cc1ncsc1COC(=O)c1cccc2c1OCCO2 | 7.13%
22 | O=C(NCC[S+]([O-])c1ccccc1)c1ccc2[nH]c(=O)[nH]c2c1 (stereo not given) | 6.24%
23 | Cc1cc2n(n1)CC(CNCc1cc(C)on1)CN2 (stereo not given) | -6.26%
24 | CCc1ccc(CC)c(NCc2cnc(N3CCOCC3)nc2)c1 | -6.68%
25 | COc1ncccc1-c1cc(C(N)=O)ccn1 | 1.56%
26 | FC(F)(F)c1ccnc(N2CCCN(Cc3ccccn3)CC2)n1 | -1.31%
27 | CC(C(=O)NCC(C)(C)c1ccc2c(c1)OCO2)n1ccnc1 (stereo not given) | 0.66%
28 | Cc1nc(CNC(=O)c2cc(COc3ccccc3)[nH]n2)n[nH]1 | 7.31%
29 | COCCC(=O)N(CCC#N)c1ccc(C)c(C)c1 | -6.74%
30 | Cc1ccc(N2CCC(c3cc(Cc4ccccc4)n[nH]3)CC2)nn1 | 10.9%
31 | CN1CCCC(CNC(=O)CN(C)S(=O)(=O)c2cccnc2)C1 (stereo not given) | -10.7%
32 | Cc1cnc(N2CCN(C)CC2)nc1-c1ccnn1C | -3.23%
33 | CCc1nc(C)c(C(=O)N[C@@H]2c3ccccc3C[C@@H]2O)o1 | 15.9%
34 | Cc1nc(CNC(=O)c2cc(COc3ccccc3F)[nH]n2)n[nH]1 | 5.27%
35 | O=C(CCN1CCOCC1)Nc1cccc(CNCc2ccsc2)c1 | -5.46%
36 | OCCC1(NCc2ccc(-n3cccn3)cc2)CCOCC1 | -4.22%
37 | CC(NCc1cccc(NC(=O)C2CCCCC2)c1)c1cnn(C)c1 (stereo not given) | 4.61%
38 | Cc1sc(C(=O)NS(C)(=O)=O)cc1-c1ccc(F)cc1 | -4.08%
39 | CC(c1nccs1)N(C)S(=O)(=O)NCc1ccccc1 (stereo not given) | -1.57%
40 | CC(CNC(=O)c1cnc[nH]1)Oc1ccccc1Br (stereo not given) | 10.3%

Source: ChEMBL document CHEMBL3988442, “University of Dundee, Small-Polar-MMV Screening Library” (2021)
